Source: article PMC7862700, “An all-to-all approach to the identification of sequence-specific readers for epigenetic DNA modifications on cytosine”

Experiments:
Test in all cases: DAPPL (digital affinity profiling via proximity ligation, sequencing); 10 mM Tris-HCl pH 7.5, 50 mM NaCl, 1 mM DTT, 4% glycerol, room temperature, 30 min; GST-TFs on glutathione beads, 16-mer random dsDNA library, 0.1% formaldehyde crosslink after washing; high values mean tight binding
FEV = target: T1, FEV (Homo sapiens, UniProt Q99581 1-238); conditions: protein: recombinant; tags: N-terminal GST; dsDNA, one strand shown
T1 sequence: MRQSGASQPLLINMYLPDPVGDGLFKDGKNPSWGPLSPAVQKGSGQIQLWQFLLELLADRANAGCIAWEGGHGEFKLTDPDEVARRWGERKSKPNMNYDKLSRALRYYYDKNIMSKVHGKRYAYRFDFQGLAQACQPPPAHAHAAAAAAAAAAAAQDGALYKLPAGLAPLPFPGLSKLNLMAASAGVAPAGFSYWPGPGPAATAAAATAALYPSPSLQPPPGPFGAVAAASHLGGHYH
Method in brief: (§1)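 In yeast, human transcription factors were expressed with a GST fusion, then pulled down on glutathione beads and given DNA barcodes. Pooled with a tag-only sample, they were exposed to 200 nmole of a 16-mer random double-stranded DNA library (Tris/NaCl/DTT/glycerol buffer, room temperature, 30 min), washed, crosslinked with 0.1% formaldehyde, proximity-ligated using BsaI/T4 ligase for 1 h at 37 °C, PCR-amplified and read on an Illumina NextSeq500. Each hexamer's frequency of reads for a factor, divided by the matching frequency for the tag-only sample, gives the binding signal.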

ETV5 = ETV5 (Homo sapiens, UniProt P41161 1-510); conditions: protein: recombinant; tags: N-terminal GST; dsDNA, one strand shown
Method in brief: as §1

HSF1 = HSF1 (Homo sapiens, UniProt Q00613 1-529); conditions: protein: recombinant; tags: N-terminal GST; chain copies: 3; dsDNA, one strand shown
Method in brief: as §1

SPIC = target: T2, SPIC (Homo sapiens, UniProt Q8N5J4 1-248); conditions: protein: recombinant; tags: N-terminal GST; dsDNA, one strand shown
T2 sequence: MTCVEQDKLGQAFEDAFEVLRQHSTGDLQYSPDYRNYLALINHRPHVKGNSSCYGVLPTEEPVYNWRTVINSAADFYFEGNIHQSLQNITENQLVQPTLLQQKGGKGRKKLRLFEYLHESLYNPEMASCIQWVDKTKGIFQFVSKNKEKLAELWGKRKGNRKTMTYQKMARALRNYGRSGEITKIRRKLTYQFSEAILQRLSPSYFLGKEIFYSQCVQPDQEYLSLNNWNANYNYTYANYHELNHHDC
Method in brief: as §1

ELF4 = ELF4 (Homo sapiens, UniProt Q99607 1-663); conditions: protein: recombinant; tags: N-terminal GST; dsDNA, one strand shown
Method in brief: as §1

ELK4 = target: T3, ELK4 (Homo sapiens, UniProt P28324-2 1-405); conditions: protein: recombinant; tags: N-terminal GST; dsDNA, one strand shown
T3 sequence: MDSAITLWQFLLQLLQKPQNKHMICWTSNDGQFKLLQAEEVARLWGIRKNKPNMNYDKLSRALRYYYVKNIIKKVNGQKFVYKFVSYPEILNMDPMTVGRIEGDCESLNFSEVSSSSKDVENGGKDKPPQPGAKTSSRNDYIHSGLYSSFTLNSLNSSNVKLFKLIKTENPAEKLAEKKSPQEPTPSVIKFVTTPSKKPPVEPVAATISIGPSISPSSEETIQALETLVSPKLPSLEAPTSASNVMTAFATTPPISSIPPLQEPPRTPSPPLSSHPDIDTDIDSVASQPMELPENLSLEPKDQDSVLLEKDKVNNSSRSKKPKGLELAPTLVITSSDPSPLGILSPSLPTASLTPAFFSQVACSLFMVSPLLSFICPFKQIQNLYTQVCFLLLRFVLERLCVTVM
Method in brief: as §1

ETV2 = target: T4, ETV2 (Homo sapiens, UniProt O00321 1-342); conditions: protein: recombinant; tags: N-terminal GST; dsDNA, one strand shown
T4 sequence: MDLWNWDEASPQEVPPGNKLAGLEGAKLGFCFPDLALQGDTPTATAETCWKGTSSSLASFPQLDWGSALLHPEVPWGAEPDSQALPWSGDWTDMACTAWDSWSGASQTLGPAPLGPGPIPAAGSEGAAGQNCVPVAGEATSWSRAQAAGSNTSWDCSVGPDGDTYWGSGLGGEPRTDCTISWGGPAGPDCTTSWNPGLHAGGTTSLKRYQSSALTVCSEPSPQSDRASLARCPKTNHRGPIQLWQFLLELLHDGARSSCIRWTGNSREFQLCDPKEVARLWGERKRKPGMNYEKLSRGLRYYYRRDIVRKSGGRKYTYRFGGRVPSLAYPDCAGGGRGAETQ
Method in brief: as §1

ELF3 = target: T5, ELF3 (Homo sapiens, UniProt P78545 1-371); conditions: protein: recombinant; tags: N-terminal GST; dsDNA, one strand shown
T5 sequence: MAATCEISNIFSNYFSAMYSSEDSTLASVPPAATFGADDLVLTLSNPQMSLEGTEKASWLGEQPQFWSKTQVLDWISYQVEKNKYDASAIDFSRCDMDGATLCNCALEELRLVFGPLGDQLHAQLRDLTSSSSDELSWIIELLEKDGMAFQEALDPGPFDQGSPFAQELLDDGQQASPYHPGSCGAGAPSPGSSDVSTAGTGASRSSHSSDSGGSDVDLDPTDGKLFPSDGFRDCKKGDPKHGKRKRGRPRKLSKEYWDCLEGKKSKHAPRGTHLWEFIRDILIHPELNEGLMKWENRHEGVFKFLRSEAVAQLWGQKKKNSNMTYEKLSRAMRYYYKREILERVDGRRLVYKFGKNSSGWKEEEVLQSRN
Method in brief: as §1

CRX = CRX (Homo sapiens, UniProt O43186 1-299); conditions: protein: recombinant; tags: N-terminal GST; dsDNA, one strand shown
Method in brief: as §1

ETV1 = ETV1 (Homo sapiens, UniProt P50549 1-477); conditions: protein: recombinant; tags: N-terminal GST; dsDNA, one strand shown
Method in brief: as §1

Chain of CRX (O43186 whole entry): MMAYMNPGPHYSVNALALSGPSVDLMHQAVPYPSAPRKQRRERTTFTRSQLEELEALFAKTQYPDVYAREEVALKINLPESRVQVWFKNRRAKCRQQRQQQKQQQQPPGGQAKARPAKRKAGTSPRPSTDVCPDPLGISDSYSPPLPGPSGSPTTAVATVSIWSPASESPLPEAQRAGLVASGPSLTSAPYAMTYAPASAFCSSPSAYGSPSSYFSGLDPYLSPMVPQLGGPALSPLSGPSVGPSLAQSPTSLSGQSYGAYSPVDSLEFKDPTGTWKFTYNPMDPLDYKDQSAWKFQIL
Chain of ETV5 (P41161 whole entry): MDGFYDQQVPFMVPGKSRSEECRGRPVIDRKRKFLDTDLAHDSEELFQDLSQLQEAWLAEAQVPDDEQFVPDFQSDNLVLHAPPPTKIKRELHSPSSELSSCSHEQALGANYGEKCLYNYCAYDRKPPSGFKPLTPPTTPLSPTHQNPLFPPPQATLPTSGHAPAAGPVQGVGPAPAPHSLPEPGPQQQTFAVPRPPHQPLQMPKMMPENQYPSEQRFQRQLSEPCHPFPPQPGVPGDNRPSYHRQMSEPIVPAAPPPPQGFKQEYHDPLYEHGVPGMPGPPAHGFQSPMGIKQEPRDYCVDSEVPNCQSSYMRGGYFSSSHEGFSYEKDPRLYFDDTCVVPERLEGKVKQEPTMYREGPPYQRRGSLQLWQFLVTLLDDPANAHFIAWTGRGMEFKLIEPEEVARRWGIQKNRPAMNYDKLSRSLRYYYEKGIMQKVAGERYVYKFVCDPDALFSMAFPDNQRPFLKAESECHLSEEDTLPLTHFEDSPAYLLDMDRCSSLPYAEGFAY
Chain of HSF1 (Q00613 whole entry): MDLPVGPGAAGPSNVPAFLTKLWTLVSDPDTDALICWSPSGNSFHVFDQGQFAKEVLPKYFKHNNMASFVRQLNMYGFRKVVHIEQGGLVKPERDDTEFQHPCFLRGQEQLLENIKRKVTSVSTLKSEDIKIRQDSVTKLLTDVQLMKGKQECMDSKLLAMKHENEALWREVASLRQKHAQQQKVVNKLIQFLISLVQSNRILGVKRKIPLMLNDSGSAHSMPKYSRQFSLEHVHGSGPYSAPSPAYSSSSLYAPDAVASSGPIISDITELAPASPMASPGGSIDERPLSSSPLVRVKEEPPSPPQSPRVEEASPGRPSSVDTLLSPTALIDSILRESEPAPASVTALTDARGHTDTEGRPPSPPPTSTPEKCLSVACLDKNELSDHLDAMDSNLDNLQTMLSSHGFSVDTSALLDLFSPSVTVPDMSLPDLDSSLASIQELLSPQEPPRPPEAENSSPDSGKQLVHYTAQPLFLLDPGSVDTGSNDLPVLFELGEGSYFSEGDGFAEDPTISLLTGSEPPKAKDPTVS
Chain of ETV1 (P50549 whole entry): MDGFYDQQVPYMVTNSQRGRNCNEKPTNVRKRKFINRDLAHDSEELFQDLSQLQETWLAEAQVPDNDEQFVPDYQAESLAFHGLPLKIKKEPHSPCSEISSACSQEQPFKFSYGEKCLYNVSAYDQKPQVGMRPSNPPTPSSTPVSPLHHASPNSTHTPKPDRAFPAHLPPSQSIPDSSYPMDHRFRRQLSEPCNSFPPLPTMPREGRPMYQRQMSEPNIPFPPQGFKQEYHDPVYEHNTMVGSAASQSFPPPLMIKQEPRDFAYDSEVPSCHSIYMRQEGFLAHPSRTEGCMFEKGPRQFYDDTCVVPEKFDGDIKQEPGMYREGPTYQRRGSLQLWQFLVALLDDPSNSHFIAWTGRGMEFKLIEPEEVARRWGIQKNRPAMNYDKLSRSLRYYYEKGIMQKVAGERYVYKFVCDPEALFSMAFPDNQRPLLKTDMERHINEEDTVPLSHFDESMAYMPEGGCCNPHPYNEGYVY
Chain of ELF4 (Q99607 whole entry): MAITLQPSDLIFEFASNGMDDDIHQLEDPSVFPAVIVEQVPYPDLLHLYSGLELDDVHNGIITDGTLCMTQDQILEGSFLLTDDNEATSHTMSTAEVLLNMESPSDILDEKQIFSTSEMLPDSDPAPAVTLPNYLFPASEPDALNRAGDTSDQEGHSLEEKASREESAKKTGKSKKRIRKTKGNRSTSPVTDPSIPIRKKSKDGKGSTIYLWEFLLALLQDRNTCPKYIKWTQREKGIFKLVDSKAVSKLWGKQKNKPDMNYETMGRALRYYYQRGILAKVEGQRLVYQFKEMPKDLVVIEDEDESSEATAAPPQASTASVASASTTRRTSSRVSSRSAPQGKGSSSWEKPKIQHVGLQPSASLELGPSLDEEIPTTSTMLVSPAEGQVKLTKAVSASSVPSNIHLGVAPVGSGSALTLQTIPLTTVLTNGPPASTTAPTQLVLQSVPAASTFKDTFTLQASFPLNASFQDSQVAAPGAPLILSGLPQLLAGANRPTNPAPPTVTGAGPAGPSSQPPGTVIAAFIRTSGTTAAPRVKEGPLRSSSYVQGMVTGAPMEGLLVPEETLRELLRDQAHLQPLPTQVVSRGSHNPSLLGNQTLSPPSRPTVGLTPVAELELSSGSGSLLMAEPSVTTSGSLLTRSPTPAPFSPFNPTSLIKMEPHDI

CTCTCG
binding signal (FEV): 1.3 fold enrichment (6-mer frequency, TF over GST control)
binding signal (ETV5): 1.32 fold enrichment (6-mer frequency, TF over GST control)
binding signal (HSF1): 1.99 fold enrichment (6-mer frequency, TF over GST control)
binding signal (SPIC): 1.3 fold enrichment (6-mer frequency, TF over GST control)
binding signal (ELF4): 1.45 fold enrichment (6-mer frequency, TF over GST control)
binding signal (ELK4): 1.41 fold enrichment (6-mer frequency, TF over GST control)
binding signal (ETV2): 1.73 fold enrichment (6-mer frequency, TF over GST control)
binding signal (ELF3): 1.65 fold enrichment (6-mer frequency, TF over GST control)
binding signal (CRX): 1.32 fold enrichment (6-mer frequency, TF over GST control)
binding signal (ETV1): 1.47 fold enrichment (6-mer frequency, TF over GST control)
